# Most compounds without a hit are left out; they make up all but 7.2% or so of the library.
# NPR1 antag: human Npr1 receptor antagonism; HEK293 hNpr1 GloSensor cGMP, ANP-stimulated luminescence; Potency, µM (highest dose often 46.3 µM), for inactives: top-dose activity change, negative = inhibition, most hits filed as inhibitors; 1.6% of 76,000 active; calls by dose curve; further: on the % scale 0 is the no-effect control and ±100 the full control effect; nearly all actives have a fitted effect of over 60% in size
#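 Compound pre-incubated 30 min at room temperature on GloSensor-loaded HEK293 cells stably carrying hNpr1 and the pGS-40F cGMP biosensor. Stimulation uses hNppA at 0.1 nM final; luminescence is taken at baseline and 20 min post-agonist.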
# NIH3T3 tox: kills NIH 3T3 cells. NIH 3T3 viability, CellTiter-Glo ATP luminescence, 48-72 h. Potency, µM (top dose mostly 96.7 µM), inactives show top-dose activity change, negative = cytotoxicity, hits mostly inhibitors. 4.3% of 94,000 active; further: on the % scale 0 is the no-effect control and ±100 the full control effect; nearly all actives have a fitted effect of over 55% in size
#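 First NIH 3T3 cells are plated at 400 cells/well; next compound is pinned in; then plates incubate 48 or 72 hr at 37 °C; finally CellTiter-Glo is added and luminescence read after 10 min.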
# SNCA expr inhib: SNCA gene expression inhibition | 0.17% of 140,000 active | AID 1671194 | HEK-293 SNCA-luciferase knock-in, luminescence, 24 h | Potency, µM (titrated, usually from 57.2 µM), inactives show top-dose activity change, negative = inhibition, actives largely listed as inhibitors;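 further: plate controls were DMSO cells for no effect and cell-free wells for full effect; nearly all actives have a fitted effect of over 45% in size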
# SNCA viab count: counter-screen for SNCA expression inhibitors: cell viability; 0.12% of 150,000 active; HEK-293-SNCA-luc viability, GF-AFC fluorescence, 24 h; Potency, µM (top dose mostly 57.1 µM), inactives show top-dose activity change, negative = cytotoxicity, actives largely listed as cytotoxic;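 further: 0% = DMSO-treated cells and -100% = medium-only wells without cells; nearly all actives have a fitted effect of over 30% in size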
#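 Cytotoxicity counterscreen: after 24 h compound treatment of genome-edited SNCA-luciferase HEK-293 cells, live-cell protease substrate GF-AFC read by fluorescence after 30 min; activity scaled between DMSO (0%) and medium-only (-100%), curves Hill-fitted.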
# HEK293 tox: kills HEK 293 cells. HEK 293 viability, ATP luminescence (CellTiter-Glo), 48-72 h. Potency, µM (titrated, usually from 115 µM), inactives show at the highest dose activity change, negative = cytotoxicity, usual class: inhibitors. 6.6% of 94,000 active. AID 1345083; further: on the % scale 0 is the no-effect control and ±100 the full control effect; nearly all actives have a fitted effect of over 60% in size
#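 250 HEK 293 cells/well; compound by pintool; incubated 48 or 72 hr at 37 degree Celsius; CellTiter-Glo added, 10 min RT, luminescence imaged.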
# FLuc inh-1: Photinus pyralis luciferase inhibition; P08659; 2.5% of 76,000 active; AID 1347043; Potency, µM (highest dose often 115 µM), hits mostly inhibitors; purified P. pyralis luciferase, luminescence, biochemical; further: on the % scale 0 is the no-effect control and ±100 the full control effect; nearly all actives have a fitted effect of over 65% in size
#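 Luminescence read by CCD imaging after purified firefly luciferase (10nM final) was added to substrate buffer holding 10uM D-luciferin and 10uM ATP, pH 7.5, pre-dosed with compound.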
# FLuc SDR no ATP: binders stabilizing firefly luciferase, without ATP | 7.8% of 1,300 active | shares compounds with FLuc inh-1 | Potency, µM (doses to about 32.7 µM), without a hit: at the top dose activation (signal gain), most hits filed as activators | Purified FLuc-C-HiBiT, Nano-Glo HiBiT luminescence, no ATP | AID 1963318; further: nearly all actives have a fitted effect of over 55% in size
# FLuc SDR ATP: binders stabilizing firefly luciferase, plus ATP; 8.7% of 1,300 active; purified FLuc-C-HiBiT + ATP, HiBiT complementation luminescence; AID 1963319; Potency, µM (top dose mostly 32.7 µM), inactives show at the top dose activation (gain of signal), actives largely listed as activators; shares compounds with FLuc inh-1;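 further: signal reports ligand binding via conformational change of the enzyme rather than luciferase catalysis; % of control where 0% means no effect; nearly all actives have a fitted effect of over 55% in size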
# FLuc inh-2: inhibitors of firefly luciferase enzymatic activity; shares compounds with FLuc inh-1; purified FLuc-C-HiBiT enzyme, luciferin luminescence; Potency, µM (doses to about 32.7 µM), inactives show at the top dose activity change, negative = inhibition, most hits filed as inhibitors; 42% of 1,300 active; AID 1963320; further: on the % scale 0 is the no-effect control and ±100 the full control effect; nearly all actives have a fitted effect of over 70% in size
# NPR1 antag cnf: confirmation of human Npr1 natriuretic peptide receptor antagonists; shares compounds with NPR1 antag; HEK293 hNpr1 cGMP GloSensor luminescence, ANP-stimulated; Potency, µM (doses to about 57.6 µM), without a hit: at the highest dose activity change, negative = inhibition, hits mostly inhibitors; 76% of 1,400 active; AID 1347044; calls by dose curve; further: nearly all actives have a fitted effect of over 70% in size
# Npr2 selectivity: antagonizes human Npr2, subtype selectivity check; shares compounds with NPR1 antag; HEK293 hNpr2 GloSensor cGMP luminescence, CNP-stimulated; Potency, µM (doses to about 57.6 µM), without a hit: at the top dose activity change, negative = inhibition, hits mostly inhibitors; 67% of 1,400 active; calls by dose curve; further: nearly all actives have a fitted effect of over 70% in size
# Target sequence (P20594 whole entry, looked up): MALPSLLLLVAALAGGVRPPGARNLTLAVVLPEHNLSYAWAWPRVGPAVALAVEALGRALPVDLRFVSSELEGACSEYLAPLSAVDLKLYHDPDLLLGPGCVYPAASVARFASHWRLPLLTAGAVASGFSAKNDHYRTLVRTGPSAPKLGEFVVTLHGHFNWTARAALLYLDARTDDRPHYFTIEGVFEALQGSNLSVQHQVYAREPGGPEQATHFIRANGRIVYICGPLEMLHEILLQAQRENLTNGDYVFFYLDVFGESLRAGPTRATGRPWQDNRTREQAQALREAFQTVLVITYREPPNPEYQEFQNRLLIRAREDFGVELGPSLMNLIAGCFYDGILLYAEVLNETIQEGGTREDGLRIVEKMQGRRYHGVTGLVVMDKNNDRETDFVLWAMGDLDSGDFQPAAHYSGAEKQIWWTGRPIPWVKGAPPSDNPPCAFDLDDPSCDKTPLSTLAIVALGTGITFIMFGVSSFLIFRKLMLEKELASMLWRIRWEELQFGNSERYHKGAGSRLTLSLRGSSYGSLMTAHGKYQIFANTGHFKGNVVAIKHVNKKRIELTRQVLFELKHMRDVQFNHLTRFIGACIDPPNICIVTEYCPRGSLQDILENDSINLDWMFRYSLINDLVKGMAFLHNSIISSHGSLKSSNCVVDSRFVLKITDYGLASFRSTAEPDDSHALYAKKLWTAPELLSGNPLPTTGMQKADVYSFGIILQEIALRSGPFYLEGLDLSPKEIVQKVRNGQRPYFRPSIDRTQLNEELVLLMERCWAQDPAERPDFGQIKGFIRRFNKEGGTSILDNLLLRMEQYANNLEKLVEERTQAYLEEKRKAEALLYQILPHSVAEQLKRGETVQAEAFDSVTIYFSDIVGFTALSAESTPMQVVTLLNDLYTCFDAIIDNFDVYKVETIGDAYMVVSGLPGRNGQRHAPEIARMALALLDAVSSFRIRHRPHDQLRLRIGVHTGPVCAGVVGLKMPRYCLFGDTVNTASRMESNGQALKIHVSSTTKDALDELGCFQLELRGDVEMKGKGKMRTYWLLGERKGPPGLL
# FLuc counter: inhibits firefly luciferase, false Npr1 antagonist flag. 0.7% of 1,400 active. purified FLuc enzyme, luminescence, Km substrate. shares compounds with NPR1 antag. AID 1347047. Potency, µM (titrated, usually from 57.6 µM), for inactives: top-dose activity change, negative = inhibition, actives largely listed as inhibitors; further: series mostly up to about 58 µM; 0% is about no effect
# GloSensor cGMP: control cell line activity, Npr1 antagonist counter-screen; shares compounds with NPR1 antag; HEK293 GloSensor cGMP, SNP-stimulated, luminescence; Potency, µM (series often up to 57.6 µM), for the others: at the top dose activity change, negative = inhibition, usual class: inhibitors; 69% of 1,400 active; calls by dose curve; further: on the % scale 0 is the no-effect control and ±100 the full control effect; nearly all actives have a fitted effect of over 70% in size
# An asterisk follows results filed as active; i = inactive; ? = inconclusive; / = not tested or not shown; [ ] = remark or other dose. Unless noted, the call rests on the fitted dose curve; in most records, active means well fitted curve in the direction sought with a large enough effect; inconclusive means small, poorly fitted or top-dose-only effect, or another doubt; inactive means no such curve, though single readings can be large; an effect the other way counts as inactive or inconclusive. Potency means the concentration at half of the fitted maximal effect.
SMILES,NPR1 antag,NIH3T3 tox,SNCA expr inhib,SNCA viab count,HEK293 tox,FLuc inh-1,NPR1 antag cnf,Npr2 selectivity,FLuc counter,GloSensor cGMP,others
Cc1cc(C(=O)N2[C@H]3CC[C@@H]2c2cnc(-c4ccc(F)cc4)nc2C3)n[nH]1,12.6µM*,?,-5.7%,4.7%,?,i,24.3µM*,24.3µM*,-1.7%,24.3µM*,
CC(=O)Nc1ccc2n(c1=O)C[C@H]1C[C@@H]2CN(C(=O)c2ccccn2)C1,8.4%[70.6 µM],i,3.4%[87.6 µM],-6.4%[87.6 µM],i,i,/,/,/,/,
Cc1ccsc1C(=O)N1[C@H]2CC[C@@H]1c1cnc(-c3ccc(F)cc3)nc1C2,5.62µM*,?,-24.7%,-20.5%,?,i,7.69µM*,7.69µM*,1.1%,6.11µM*,
COc1cc2c(cc1OCc1ccncc1)NC(=O)C21CCN(c2nc(C)cc(C)n2)CC1,-20.2%,?,-5.9%,-0.1%,?,i,/,/,/,/,
COc1cc2c(cc1CCc1ccccc1)N(C(=O)COc1ccccc1)CC21CCN(C(C)=O)CC1,-1.7%,?,-27.5%,-28.8%,-25.0%,i,/,/,/,/,
CC[C@H]1CN2CC[C@H]1C[C@@H]2CNS(=O)(=O)c1cccs1,0.3%[70.6 µM],1.3%[174 µM],-12.0%[87.6 µM],1.0%[87.6 µM],-0.9%[172 µM],i,/,/,/,/,
COc1ccc(CNC(=O)N2[C@H]3CC[C@@H]2c2cnc(-c4ccccc4)nc2C3)cc1,12.6µM*,-43.2%,-25.8%,-11.6%,?,i,19.3µM*,19.3µM*,1.6%,13.7µM*,
COc1ccc(-c2cn(C[C@H]3C[C@@H]4CCN3C[C@@H]4C(=O)NC3CC3)nn2)cc1,-7.5%[70.6 µM],-3.1%[174 µM],41.0%[87.6 µM],0.5%[87.6 µM],i,i,/,/,/,/,
COc1ccc(C2(C(=O)N3CCC4(CC3)c3nccn3-c3ccccc3CN4C)CC2)cc1,8.91µM*,-14.5%,-8.5%,3.4%,?,i,17.2µM*,5.44µM*,1.6%,7.1%,
COc1cc2c(cc1Oc1ccccc1)NC(=O)C21CCN(c2cnccn2)CC1,-20.7%[70.6 µM],?,-30.0%[87.6 µM],-10.4%[87.6 µM],?,i,?,?,3.0%[86.2 µM],?,
NC(=O)c1ccc(N2CC3CCC(C2)N3CC(F)(F)F)nn1,/,i,7.2%,2.8%,3.8%,/,/,/,/,/,
Cc1noc(C)c1C(=O)N1C2CCC1CN(C(C)C)C2,/,?,-14.7%[87.6 µM],-2.5%[87.6 µM],-24.9%[172 µM],/,/,/,/,/,
O=C1Nc2ccccc2C12CCN(Cc1ccc(C(F)(F)F)cc1)CC2,/,?,?,-13.4%,?,/,24.3µM*,24.3µM*,-0.9%,24.3µM*,
COCCn1c(C)cc(C(=O)N2[C@H]3CC[C@@H]2c2cnc(-c4ccc(F)cc4)nc2C3)c1C,11.2µM*,?,25.1µM*,?,25.1µM*,i,12.2µM*,15.3µM*,1.4%,13.7µM*,
Cn1nc(-c2ccc(F)cc2)cc1[C@H]1CN2CC[C@H]1C[C@@H]2CNC(=O)COc1ccccc1,-12.3%,?,?,-14.3%,?,i,/,/,/,/,
CC[C@H]1CN2CC[C@H]1C[C@@H]2CN(Cc1cccs1)Cc1cccs1,?,44.7µM*,?,?,44.7µM*,i,?,?,2.8%[86.2 µM],4.3%[86.2 µM],
COc1ccc(-n2cc(C3=CCN(CCN4CCOCC4)CC3)cn2)cc1,?,?,97.4%,-13.3%,?,4.47µM*,/,/,/,/,FLuc SDR no ATP=?;FLuc SDR ATP=?;FLuc inh-2=9.89µM*
O=C(Nc1ccc2n(c1=O)C[C@H]1C[C@@H]2CN(C(=O)Nc2ccccc2)C1)c1ccncc1,2.6%[70.6 µM],?,48.7%[87.6 µM],0.1%[87.6 µM],-0.2%[172 µM],i,/,/,/,/,
O=C(C1CCCCC1)N1[C@H]2CC[C@@H]1c1cnc(-c3ccc(F)cc3)nc1C2,6.31µM*,-30.4%,-12.8%,-15.5%,-34.4%,i,9.68µM*,10.9µM*,5.2%,9.68µM*,
COc1cc2c(cc1-c1ccc(CO)cc1)NC(=O)C21CCN(C)CC1,/,/,/,/,/,/,/,/,/,/,FLuc SDR no ATP=15.2%[49.3 µM];FLuc SDR ATP=10.5%[49.3 µM];FLuc inh-2=?
COCCC(=O)Nc1ccc2n(c1=O)C[C@H]1C[C@@H]2CN(CCCc2ccccc2)C1,-8.7%[70.6 µM],?,-19.5%[87.6 µM],1.8%[87.6 µM],?,i,/,/,/,/,
CC(C)CN1CCNc2cc(-c3ccccc3)ncc2C1,-21.7%[70.6 µM],?,-12.7%[87.6 µM],-3.0%[87.6 µM],?,3.98µM*,/,/,/,/,FLuc SDR no ATP=18.1%[65.7 µM];FLuc SDR ATP=13.2%[65.7 µM];FLuc inh-2=?
CCCSc1ncc(CN2CCCC3(CCNC3)C2)cn1 (centres undefined),7.8%,-27.5%,-14.0%,3.3%,-16.4%,i,/,/,/,/,
Cc1cccc(OCC(=O)N2[C@H]3CC[C@@H]2c2cnc(-c4ccc(F)cc4)nc2C3)c1,?,?,18.6%,7.1%,?,i,?,?,3.9%,?,
C#C[C@H]1CN2CC[C@H]1C[C@@H]2COC(=O)Nc1ccc(Br)cc1,-3.0%[70.6 µM],?,-1.0%[87.6 µM],3.5%[87.6 µM],?,i,/,/,/,/,
O=C(c1cccs1)N1[C@H]2CC[C@@H]1c1cnc(-c3ccccc3)nc1C2,?,-4.9%,4.4%,6.6%,?,i,/,/,/,/,

# High-throughput results deposited in PubChem by National Center for Advancing Translational Sciences (NCATS).
